Data as given in PubChem BioAssay AID624116 (National Center for Advancing Translational Sciences (NCATS), 2012).
Results filed as inconclusive are left out. A call without a number means that no potency is given here. Calls of active or inactive are those of the source. Calls follow the shape of the dose curve; as a rule, active = well fitted activation curve with a large enough effect; inconclusive = small, poorly fitted or top-dose-only effect; inactive = no such curve, though single readings can be large or run the other way.
Potency is read from the fitted curve at half-maximal effect.

Test: qHTS Assay for Rab9 Promoter Activators: Hit Validation Using Renilla Luciferase Read-Out for Rab9
Conditions: Huh7 Rab9 promoter Renilla luciferase reporter, 24 h; series mostly up to 76.9 µM
In short: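 Huh7 cells stably carrying promoter-luciferase reporter, exposed to compound for 24 h at 37 deg C. Luminescence read 10 min after adding luciferase detection reagent at room temperature.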
For COC(=O)c1ccccc1NC(=O)c1ccc(-c2ccc(Br)cc2)o1, the Potency was “inactive”. For COCC1CCN(C(=O)c2ccc3oc(Cc4ccccc4)nc3c2)C1 (stereo not drawn), the Potency was “inactive”. In the case of COc1ccc(-n2c(N)c(C(=O)NCc3ccco3)sc2=S)cc1, the Potency is reported as “inactive”. For CC(=O)Nc1nnc(SCC(=O)NCCOc2ccccc2)s1, the Potency was “inactive”. For COc1ccc(NC(=O)CCCN2C(=O)C(c3ccccc3)Oc3cccnc32)cc1OC (stereo not drawn), the Potency was “inactive”. In the case of Cc1ccc(NC(=O)c2ncc(Cl)c(Cl)c2Cl)cc1C, the Potency is reported as “inactive”. In the case of Cc1ccc(C(=O)NC2CCN(CC(=O)Nc3c(C)cc(C)cc3C)CC2)cc1, the Potency is reported as “inactive”. With Cc1noc(/C=C/N(C)C)c1S(=O)(=O)N1CCCC(C(=O)N2CCCCC2)C1 (stereo not drawn) the Potency was “inactive”. With CC1CCc2sc(C(=O)NNC(=S)NC3CC3)cc2C1 (stereo not drawn) the Potency was “inactive”. For NC(=O)C(=O)NN=C1C2CC3CC(C2)CC1C3, the Potency was “inactive”. For O=C(CSc1ncccn1)Nc1cccc2ccccc12, the Potency was “inactive”. For CCOC(=O)c1csc(COc2ccc(OC)cc2)n1, the Potency was “inactive”. For O=C(NC(=S)Nc1ccc(CN2CCCCC2)cc1)c1cc2ccccc2o1, the Potency was “inactive”. For CC(=O)c1c(C)[nH]c(C(=O)Nc2cccc(S(=O)(=O)N(C)C)c2)c1C, the Potency was 20.7 µM (active). With Cc1ccc(NC(=O)c2cccc(N3C(=O)CCC3=O)c2)nc1 the Potency was “inactive”. For CCOC(=O)c1ccc(-c2nnc(-c3ccc(Cl)cc3Cl)o2)cc1, the Potency was “inactive”. With COc1ccc(NC(=O)CSc2ccc([N+](=O)[O-])cc2)cc1S(=O)(=O)N1CCOCC1 the Potency was “inactive”. In the case of CCCC(C)NC(=O)c1ccc(OCc2ccc(Cl)cc2)c(OC)c1 (stereo not drawn), the Potency is reported as “inactive”. In the case of COc1ccc(-c2cc(C(=O)Nc3ccccc3F)on2)cc1, the Potency is reported as “inactive”. For Fc1ccc(-c2nc3nc4ccccc4nc3n2Cc2ccco2)cc1, the Potency was “inactive”. With O=C(NNC(=O)C1COc2ccccc2O1)c1ccccc1O (stereo not drawn) the Potency was “inactive”. For CC(=O)Nc1ccc(-c2csc(Nc3ncccn3)n2)cc1, the Potency was “inactive”. With Cn1c(CCN2CCN(c3ccccc3)CC2)nc2cc(NC(=O)c3ccco3)ccc21 the Potency was “inactive”. With O=C(CSc1nnc(-c2csc3c2CCCC3)o1)Nc1ccccc1 the Potency was “inactive”. With COc1ccc(-c2noc(N3CCCC(C(=O)Nc4ccccc4F)C3)n2)cc1 (stereo not drawn) the Potency was “inactive”. With O=C(COC(=O)c1ccc(-c2nnc(-c3ccccc3)o2)cc1)c1ccccc1 the Potency was “inactive”. In the case of COCc1cc(C)nc(N/N=C/c2ccc(-c3ccc(Cl)cc3[N+](=O)[O-])o2)c1C#N, the Potency is reported as “inactive”. In the case of CCC1CCCCN1CCCNC(=O)c1ccc2nc(N3CCCCC3)sc2c1 (stereo not drawn), the Potency is reported as “inactive”. For Cc1ccc(S(=O)(=O)N2CCN(c3cnn(C)c(=O)c3Cl)CC2)cc1, the Potency was “inactive”. For Cc1nc(SCC(=O)NC(=O)NC(C)(C)C)nc(C)c1C, the Potency was “inactive”. For COC(=O)c1ccc(NC(=O)c2ccc3nc(C)sc3c2)cc1, the Potency was “inactive”. For Cc1ccc(C(=O)c2cn[nH]c2-c2ccccc2O)cc1, the Potency was “inactive”. With S=C1NCN(CCc2ccccc2)CN1Cc1ccccc1 the Potency was “inactive”. For COC(=O)CSc1nc2cc3c(cc2cc1C#N)OCO3, the Potency was “inactive”. For Cc1cccc(C)c1NC(=O)Nc1cccs1, the Potency was “inactive”. In the case of O=C(NCCSCc1c(F)cccc1Cl)c1ccc(CN2CCOCC2)cc1, the Potency is reported as “inactive”. For CCOC(=O)CSc1nc2cc3c(cc2cc1C#N)OCO3, the Potency was “inactive”. For CC(Sc1ncnc2c1cnn2-c1ccccc1)C(=O)Nc1ccc(N2CCOCC2)cc1 (stereo not drawn), the Potency was “inactive”.
